Assay outcomes from PubChem.
GPT2 inh: GPT2 alanine aminotransferase inhibition; Recombinant GPT2, coupled pyruvate oxidase/HRP Amplex Red fluorescence; Potency, µM (titrated, usually from 57.7 µM), for the others: at the highest dose activity change, negative = inhibition, most hits filed as inhibitors; actives 0.25% (n = 100,000); AID 1671188; Q8TD30; further: on the % scale 0 is the no-effect control and ±100 the full control effect; nearly all actives have a fitted effect of over 60% in size
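Inhibition is scored from Amplex Red fluorescence generated when pyruvate oxidase and HRP act on pyruvate released by GPT2. Reactions contain 10ng/uL enzyme, 250uM a-KG and 2mM L-alanine and run 30 min at room temperature.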
NPR1 antag: antagonists of human natriuretic peptide receptor Npr1; P16066; HEK293 hNpr1 GloSensor cGMP, ANP-stimulated luminescence; Potency, µM (titrated, usually from 46.3 µM), without a hit: top-dose activity change, negative = inhibition, actives largely listed as inhibitors; actives 1.6% (n = 76,000); calls by dose curve; further: on the % scale 0 is the no-effect control and ±100 the full control effect; nearly all actives have a fitted effect of over 60% in size
Target sequence (P16066 whole entry, looked up): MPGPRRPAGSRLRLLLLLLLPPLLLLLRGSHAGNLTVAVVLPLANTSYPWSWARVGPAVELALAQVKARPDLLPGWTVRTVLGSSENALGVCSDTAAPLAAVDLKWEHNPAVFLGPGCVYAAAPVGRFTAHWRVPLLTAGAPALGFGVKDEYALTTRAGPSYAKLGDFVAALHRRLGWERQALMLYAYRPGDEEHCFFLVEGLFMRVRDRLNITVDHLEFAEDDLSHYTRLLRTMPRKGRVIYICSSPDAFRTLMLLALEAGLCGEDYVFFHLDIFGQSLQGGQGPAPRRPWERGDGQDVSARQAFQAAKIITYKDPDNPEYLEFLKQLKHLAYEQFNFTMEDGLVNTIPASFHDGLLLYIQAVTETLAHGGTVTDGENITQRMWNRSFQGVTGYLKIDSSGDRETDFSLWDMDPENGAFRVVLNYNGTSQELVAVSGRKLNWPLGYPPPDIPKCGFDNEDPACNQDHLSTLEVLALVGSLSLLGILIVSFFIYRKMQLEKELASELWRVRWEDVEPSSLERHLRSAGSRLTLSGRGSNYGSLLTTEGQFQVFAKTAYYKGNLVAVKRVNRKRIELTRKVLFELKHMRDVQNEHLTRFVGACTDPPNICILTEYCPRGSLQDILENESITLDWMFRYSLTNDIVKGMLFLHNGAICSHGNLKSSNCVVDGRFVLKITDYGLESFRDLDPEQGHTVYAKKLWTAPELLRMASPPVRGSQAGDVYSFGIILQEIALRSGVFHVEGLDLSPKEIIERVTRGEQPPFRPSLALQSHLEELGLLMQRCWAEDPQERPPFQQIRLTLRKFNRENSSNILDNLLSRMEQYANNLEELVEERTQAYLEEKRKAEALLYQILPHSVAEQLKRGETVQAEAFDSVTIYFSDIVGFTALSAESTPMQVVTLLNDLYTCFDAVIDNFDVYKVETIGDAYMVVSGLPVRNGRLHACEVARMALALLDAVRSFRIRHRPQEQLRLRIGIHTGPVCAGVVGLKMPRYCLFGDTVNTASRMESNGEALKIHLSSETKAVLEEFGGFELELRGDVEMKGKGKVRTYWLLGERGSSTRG
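Compound pre-incubated 30 min at room temperature on GloSensor-loaded HEK293 cells stably carrying hNpr1 and the pGS-40F cGMP biosensor. Stimulation uses hNppA at 0.1 nM final; luminescence is taken at baseline and 20 min post-agonist.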
HEK293 tox: cytotoxic compounds in HEK 293 cells. HEK 293 viability, ATP luminescence (CellTiter-Glo), 48-72 h. Potency, µM (series often up to 115 µM), for the others: top-dose activity change, negative = cytotoxicity, actives largely listed as inhibitors. actives 6.6% (n = 94,000); further: on the % scale 0 is the no-effect control and ±100 the full control effect; nearly all actives have a fitted effect of over 60% in size
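CellTiter-Glo luminescence (cellular ATP) was read after 48 or 72 hr of compound exposure at 37 degree Celsius. Cells were HEK 293 plated at 250 cells/well.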
FLuc inh: inhibitors of firefly (Photinus pyralis) luciferase. P08659. purified P. pyralis luciferase, luminescence, biochemical. Potency, µM (titrated, usually from 115 µM), actives largely listed as inhibitors. actives 2.5% (n = 76,000); further: on the % scale 0 is the no-effect control and ±100 the full control effect; nearly all actives have a fitted effect of over 65% in size
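Luminescence read by CCD imaging after purified firefly luciferase (10nM final) was added to substrate buffer holding 10uM D-luciferin and 10uM ATP, pH 7.5, pre-dosed with compound.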
NIH3T3 tox: kills NIH 3T3 cells | NIH 3T3 viability, CellTiter-Glo ATP luminescence, 48-72 h | Potency, µM (highest dose often 96.7 µM), inactives show at the top dose activity change, negative = cytotoxicity, usual class: inhibitors | actives 4.3% (n = 94,000); further: on the % scale 0 is the no-effect control and ±100 the full control effect; nearly all actives have a fitted effect of over 55% in size
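ATP-dependent luminescence (CellTiter-Glo) served as the viability signal for NIH 3T3 cells treated with compound for 48 or 72 hr at 37 °C.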
Npr1 antag conf: hNpr1 antagonism, confirmation assay | shares compounds with NPR1 antag | HEK293 hNpr1 cGMP GloSensor luminescence, ANP-stimulated | Potency, µM (doses to about 57.6 µM), for the others: at the top dose activity change, negative = inhibition, hits mostly inhibitors | actives 76% (n = 1,400); calls by dose curve; further: nearly all actives have a fitted effect of over 70% in size
NPR2 antag: antagonizes human Npr2, subtype selectivity check; shares compounds with NPR1 antag; HEK293 hNpr2 GloSensor cGMP luminescence, CNP-stimulated; Potency, µM (titrated, usually from 57.6 µM), for the others: top-dose activity change, negative = inhibition, usual class: inhibitors; actives 67% (n = 1,400); AID 1347046; calls by dose curve; further: nearly all actives have a fitted effect of over 70% in size
FLuc counter: FLuc enzyme inhibition, Npr1 counter-screen. purified FLuc enzyme, luminescence, Km substrate. actives 0.7% (n = 1,400). shares compounds with NPR1 antag. Potency, µM (doses to about 57.6 µM), for the others: top-dose activity change, negative = inhibition, usual class: inhibitors; further: 0% is about no effect
GloSensor cGMP: control cell line activity, Npr1 antagonist counter-screen. shares compounds with NPR1 antag. HEK293 GloSensor cGMP, SNP-stimulated, luminescence. Potency, µM (top dose mostly 57.6 µM), for inactives: at the highest dose activity change, negative = inhibition, actives largely listed as inhibitors. actives 69% (n = 1,400). AID 1347051; calls by dose curve; further: on the % scale 0 is the no-effect control and ±100 the full control effect; nearly all actives have a fitted effect of over 70% in size
Starred values were filed as active, the others as inactive; i = inactive; ? = inconclusive; nt = not tested or not shown; [ ] = remark or other dose. Sampled rows, rich in hits. Any-hit rate of the full collection: about 10%. Unless noted, the call rests on the fitted dose curve; in most records, active means well fitted curve in the direction sought with a large enough effect; inconclusive means small, poorly fitted or top-dose-only effect, or another doubt; inactive means no such curve, though single readings can be large; an effect the other way counts as inactive or inconclusive. Potency means the concentration at half of the fitted maximal effect.

SMILES	GPT2 inh	NPR1 antag	HEK293 tox	FLuc inh	NIH3T3 tox	Npr1 antag conf	NPR2 antag	FLuc counter	GloSensor cGMP
Cc1cnc(NC(=O)c2ccc3c(c2)OCCN(C2CCC2)C3)s1	5%[88.5 µM]	-18%[70.6 µM]	?	?	?	nt	nt	nt	nt
COc1ccccc1-c1ccc2ncc(Nc3cccc(O)c3)n2n1	i	1%[70.6 µM]	?	?	?	nt	nt	nt	nt
O=C(c1ccc(F)cc1)N1CC(Oc2cccc(-c3nc(-c4ccccc4)no3)c2)C1	-6%	6%	?	?	?	nt	nt	nt	nt
COc1ccc(CN2CCOc3nc(Cc4ccccc4)ncc3C2=O)cc1	?	-9%[70.6 µM]	?	i	?	nt	nt	nt	nt
CCc1ccc(C(=O)N2CCN(C(=O)c3nnn4c3COC(c3ccc(C)cc3)C4)CC2)cc1 (stereo not drawn)	1%	?	?	i	-17%	19µM*	19µM*	-1%	19µM*
Cn1ncc2c(C(=O)NCCCc3ccccc3)cc(-c3ccccc3F)nc21	nt	nt	?	nt	-32%	nt	nt	nt	nt
O=C(CC1CCCCC1)N1CCC(Cc2nc(-c3ccccc3)no2)CC1	0%	10µM*	?	i	?	14µM*	15µM*	0%	9.7µM*
Cc1nc2cccnc2n1CC1CCCN(S(=O)(=O)c2ccc(C(C)C)cc2)C1 (stereo not drawn)	2%	?	?	i	?	27µM*	?	4%	24µM*
O=C(COc1ccccc1)N1CCN(C(=O)c2nnn3c2COC(c2ccc(Cl)cc2)C3)CC1 (stereo not drawn)	i	11µM*	25µM*	i	?	22µM*	22µM*	-1%	19µM*
O=C(Nc1cc(-c2ccccn2)nn1-c1ccccc1)c1cccc(Cl)c1	-19%	nt	?	nt	?	nt	nt	nt	nt
CC1(COc2cccnc2)COc2ccc(C(=O)N3CCN(c4ccccn4)CC3)cc2N1 (stereo not drawn)	i	6.3µM*	?	i	?	6.9µM*	7.7µM*	2%	5.4µM*
CCN1Cc2cc(F)ccc2N(CC(O)COc2ccccc2)CCC1=O (stereo not drawn)	nt	nt	?	nt	-28%	nt	nt	nt	nt
O=C(NCc1cccc(F)c1)C1CCCN1C(=O)c1cccc(-c2cccnc2)c1 (stereo not drawn)	nt	nt	?	nt	-26%	nt	nt	nt	nt
Cc1noc(C)c1[S+](=O)([O-])N1CCN(C(=O)c2nc3cccnc3n(Cc3ccccc3)c2=O)CC1	4%	nt	-14%	nt	-16%	nt	nt	nt	nt
COc1ccccc1-c1ncc(CNc2cc(C3CC(O)C3)ncn2)s1 (stereo not drawn)	4%	7.1µM*	32µM*	i	-64%	8.6µM*	12µM*	-27%	6.9µM*
COc1cccc(N2C(=O)NC(=NC3CCCC3)C23CCCN(CC2CCCCC2)C3)c1 (stereo not drawn)	5%	nt	?	nt	?	nt	nt	nt	nt
COc1ccc(-c2nc3cc(C)ccc3cc2CN2CC[C@@H](O)C2)cc1OC	-23%[11.5 µM]	-13%	?	i	?	nt	nt	nt	nt
CC(=O)Nc1ccc(NC(=O)c2cc3n(n2)CC(c2ccc(Cl)cc2)OC3)cc1 (stereo not drawn)	i	-17%	?	i	-26%	nt	nt	nt	nt
CC(C)Cc1ccc(S(=O)(=O)N(C)CC2CCOCC2)cc1	-12%	10µM*	?	i	-28%	15µM*	14µM*	0%	11µM*
CC1=C[C@@H](CNC(=O)CCC(=O)O)[C@H](C(C)C)C[C@H]1CC(=O)N(C)Cc1ccccc1	i	0%[70.6 µM]	-7%[172 µM]	i	-14%[174 µM]	nt	nt	nt	nt
Cc1noc2c(-c3cccnc3NCc3cccnc3)cc(-c3ccccc3)nc12	?	6%[70.6 µM]	?	i	?	nt	nt	nt	nt
COc1cccc(NC(=O)Cn2c(N3CCC(C)CC3)nc(C)cc2=O)c1	i	?	?	i	-27%	nt	nt	nt	nt
COC(=O)CNC(=O)C1CCN(C(=O)c2ccc(-c3cccs3)cc2)CC1	nt	nt	-13%	nt	-28%	nt	nt	nt	nt
CC(C)(C)C(=O)N1CCN(C(=O)c2nc3cccnc3n(Cc3ccccc3)c2=O)CC1	3%	nt	-12%	nt	-7%	nt	nt	nt	nt
CC(=O)N1CCCN(Cc2ccc3c(c2)OCO3)c2ccccc21	-3%	4%	?	i	?	nt	nt	nt	nt
SMILES	GPT2 inh	NPR1 antag	HEK293 tox	FLuc inh	NIH3T3 tox	Npr1 antag conf	NPR2 antag	FLuc counter	GloSensor cGMP
COc1cccc(-c2nc(-c3c(C)noc3C)cc3cc(C)oc23)c1	-6%[88.5 µM]	3%[70.6 µM]	?	i	?	nt	nt	nt	nt
Cc1noc(-c2ccco2)c1C(=O)NCc1cccc2ccccc12	?	13µM*	?	i	?	24µM*	?	3%	31µM*
Cc1ccccc1CC(=O)N1CCN(C(=O)c2nnn3c2COC(c2ccc(Cl)cc2)C3)CC1 (stereo not drawn)	2%	14µM*	28µM*	i	35µM*	19µM*	22µM*	4%	19µM*
CN(Cc1cccnc1)c1ccc2ncc(Nc3cccc(C(F)(F)F)c3)n2n1	?	13µM*	40µM*	i	?	14µM*	16µM*	-3%[86.2 µM]	13µM*
CCCCN1CCN(C(=O)[C@@]23CCCC[C@H]2N(CCC(C)C)C(=O)CC3)CC1	-2%	2%	-10%	i	-34%	nt	nt	nt	nt
COc1cc(CN2CC[C@H](CNC(=O)C3CC3)[C@H](N(C)C)C2)cc(OC)c1	i	11%	-14%	i	0%	nt	nt	nt	nt
O=C(CN1CCCc2nc(-c3ccncc3)ncc2C1=O)N1CCc2ccccc2C1	-7%	8.9µM*	35µM*	i	?	12µM*	15µM*	2%	15µM*
COc1ccc(OCC2(C)COc3ccc(C(=O)Nc4ccc(OC)nc4)cc3N2)cc1 (stereo not drawn)	-2%[88.5 µM]	35µM*	56µM*	i	?	35µM*	40µM*	-12%[86.2 µM]	35µM*
